This passage reports INHIBITION results from ChEMBL document CHEMBL4513216, “Probing the Open Global Health Chemical Diversity Library for Multistage-Active Starting Points for Next-Generation Antimalarials” (ACS Infect Dis, 2020).

Screen size: about 69,000 compounds; about 8,600 (12%) showed an effect of 50% or more. The entries come from a sample that favours strong results as a whole.

This test concerns Plasmodium berghei. As to the kind of experiment: Screen against P. berghei liver stage (PbLuc), transformed with Luciferase, at 10uM. The class given is functional, HepG2. To be noted: tested at 10 uM.
For `COc1ccc(C2CC(=O)Oc3cc(C)[nH]c(=O)c32)cc1O` (stereo not given), the INHIBITION is 15.4%.
For the compound `Cc1cc2ncc(CN(C)C)c(C3CCN(C)CC3)n2n1`, the INHIBITION is 16.771%.
Turning to `CCn1nc(C)c(CN(CCCOC)Cc2ccccn2)c1C`, the INHIBITION is reported as 41.5%.
On to `CCN1C(=O)CCC12CCC(NC(=O)c1cnccn1)CC2` (stereo not given), for which the INHIBITION was found to be -43%.
For the compound `CN(Cc1cccs1)C(=O)CN(C)C1CCc2ccccc21` (stereo not given), the INHIBITION is on record as 47.4%.
For the compound `Cn1cnc2c(-c3ccccc3)nc(C3CCNCC3)cc21`, the INHIBITION is recorded as 38.5%.
Consider `O=C(Cc1csc(-c2nnc[nH]2)n1)N1CCCC1Cn1cccn1` (stereo not given), for which the INHIBITION is 39.5%.
On to `COc1ccc(OC)c(C(C(=O)O)N2CCSCC2)c1` (stereo not given), for which the INHIBITION is given as 17%.
Consider `Nc1nc2c(s1)C(c1c(F)cccc1Cl)CC(=O)N2` (stereo not given), for which the INHIBITION is listed as 30%.
Regarding `CC(C(=O)NCc1ccnc(OCC(F)(F)F)c1)n1cncn1` (stereo not given), the INHIBITION is reported as -18.2%.
As for `Cc1cc(CNC(=O)CCN2CCN(c3ccccn3)CC2)c(C)o1`, the INHIBITION worked out at 15.8%.
Regarding `CC(C)c1nc(CN(C)C2CCN(CCc3ccncc3)C2)no1` (stereo not given), the INHIBITION is -16%.
Consider `CNC(=O)c1ccc(C(=O)N2CCCC(n3ccnc3)C2)cn1` (stereo not given), for which the INHIBITION stood at 18.2%.
`CS(=O)(=O)NC[C@]12COC[C@H]1CN(C(=O)C1CC=CC1)C2`: the INHIBITION is recorded as 23.1%.
Regarding `COc1cc(CN2CCC(NC(=O)c3cccn3C)C2)cc(OC)c1` (stereo not given), the INHIBITION was determined as 44.9%.
As to `CCSc1ncc(Cl)c(C(=O)NC(CCSC)C(=O)O)n1` (stereo not given), the INHIBITION came to 15.9%.
On to `CN(C)CCO[C@H]1CN(Cc2ccc3c(c2)OCO3)[C@@H]2COC[C@H]12`, for which the INHIBITION came out at 33%.
Then `Cc1cc(C)c(CNC(=O)CCC2CCCO2)c(=O)[nH]1` (stereo not given), with 11.45%; and `CC(C)c1nccc(CN2CCCC(O)(CN(C)C)C2)n1` (stereo not given), with 7.92%; and `c1cnc2nc(N3CCCC3c3nnc4n3CCCCC4)ccc2n1` (stereo not given), with 58.7%.
As to `Cn1cccc1C(=O)N1CCc2ncnc(N3CCCC3)c2CC1`, the INHIBITION is recorded as 48.9%.
Then `FC(F)(F)CCc1ccnc(NCc2csc(N3CCOCC3)n2)n1`, with 69%.
For `O=C(C[S+]([O-])Cc1ccc(F)cc1)N1CCc2sccc2C1` (stereo not given), the INHIBITION turned out to be 80.3%.
For `COc1cccc(CCC2CCCN(C(=O)c3ccc(=O)n(C)n3)C2)c1` (stereo not given), the INHIBITION was 40.5%.
Then `CNC(=O)CN1CCOC(c2cccc(N)n2)C1` (stereo not given), with -5.8%.
Consider `CC(=O)N1CC(=O)N(c2ccccc2)CC12CCN(Cc1ccoc1)C2` (stereo not given), for which the INHIBITION is recorded as 38.3%.
Then `c1ccc(CCCC2CN(Cc3ncc[nH]3)CCO2)cc1` (stereo not given), with 28.5%; and `CCN(CC)C(=O)Cn1cc(C(=O)NCCc2scnc2C)nn1`, with 10.6%.
In the case of `O=C(c1csc(-c2ncccn2)n1)N1CCCC1Cn1cccn1` (stereo not given), the INHIBITION stood at 41.5%.
Consider `Cc1nn(C)c2c(=O)n(Cc3ccc(C#N)cc3)nnc12`, for which the INHIBITION was determined as 8.15%.
With `Cc1nn(C)c(C)c1C1CCCN1Cc1cn2ccsc2n1` (stereo not given), the INHIBITION turned out to be 74%.
The value for `CCc1nnc(Nc2cccc(C3CCN(C(C)=O)CC3)n2)s1` was -28.6%; that for `CCN1C(=O)CCC12CCCN(Cc1nccs1)C2` (stereo not given) was 46.2%.
Then `CCOc1nn(CC)cc1-c1nnc(SCc2cccnc2)n1CC`, with 9%.
`N#Cc1ccc(CNCC2(c3ccccc3)CCOCC2)cc1`: the INHIBITION was found to be -32.8%.
Then `CCn1c(CN2CCCC(O)(c3ccc(F)cc3)CC2)cnc1SC` (stereo not given), with 51.1%; and `CC(c1nc(C(C)(C)C)no1)N1CCN(c2ccc(C#N)cn2)CC1` (stereo not given), with 23.9%.
On to `COCCN(C)C[C@@H]1CN(C(=O)NC2CCCCC2)C[C@@H]1CO`, for which the INHIBITION is on record as 50.2%.
On to `Cc1ccc(CN2C[C@@H]3CN(c4ncc(F)cn4)C[C@@H]3C2)cc1`, for which the INHIBITION is 46.7%.
In the case of `COc1ccc(C2(C(=O)N3CC(c4cccnc4)C3)CC2(C)C)cc1` (stereo not given), the INHIBITION is 55.4%.
In the case of `c1cncc(N2CCCn3nnc(COCC4CC4)c3C2)c1`, the INHIBITION is 20.6%.
Then `Cc1nn(C)c(C)c1S(=O)(=O)NCCn1ccc(-c2cccs2)n1`, with 63.1%; and `Cc1ccc(C(=O)N(C)Cc2ccc3c(c2)OCCO3)c(=O)[nH]1`, with -11.6%; and `Cc1n[nH]cc1CNC1CCN(c2ccc(F)cc2)CC1`, with 49.9%.
Consider `COc1ccc(CN2CCOCC3(CCN(C4CCOCC4)C3)C2)cc1` (stereo not given), for which the INHIBITION amounted to 11.6%.
The value for `CN(C)Cc1nc2c(o1)CN(S(=O)(=O)c1cccs1)C2` was 34%.
With `O=C1NCCCCC1NC(=O)N1CCCc2ccccc21` (stereo not given), the INHIBITION is 34.2%.
Turning to `COCCNC(=O)c1nnc2ccc(N3CCOCC3)cc2n1`, the INHIBITION amounted to 54%.
For `NC(=O)C(Nc1ccc(Cl)cc1)c1ccc(F)cc1` (stereo not given), the INHIBITION is given as 4.81%.
As to `CC(C)c1nc(C2CCCN(C(=O)c3nccn4ccnc34)C2)no1` (stereo not given), the INHIBITION was 9.64%.
With `CCOC1CCN(C(=O)NCc2cccc(-n3cccn3)c2)CC1`, the INHIBITION is on record as 1.98%.
Then `COCCN1CCCC2(CCN(Cc3nnc(C4CC4)o3)C2)C1=O` (stereo not given), with 51.2%; and `O=C(CCc1nnc2ccccn2c1=O)NCc1ccc2c(c1)OCO2`, with 57%.
Take `CC(C)NC1CCc2c(ccc(=O)n2CCN2CCOCC2)C1` (stereo not given): the INHIBITION is given as 73.2%.
Then `CCC(=O)N1CCc2onc(CNS(C)(=O)=O)c2C1`, with 69.3%.
